MPTP block = blocks calcium-induced mitochondrial swelling; actives 1.4% (n = 360,000); inhibition, % at 10 µM; isolated mouse mitochondria, Ca2+ swelling absorbance, 30 min;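 active = inhibition of 50% or more, scaled per plate between neutral and stimulator controls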;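 also: 0% = DMSO wells given calcium and 100% = 1 mM EGTA wells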
CSC inhib = cancer stem cell inhibition | cancer stem cell-like cells viability, luminescence | inhibition, % at 7.5 µM | actives 1.1% (n = 300,000) | AID 2717; in the data active = inhibition above about 75%; tested in HMLE shEcad cells
Gli-Sufu antag = antagonists of Gli-Sufu signaling | Sufu-KO-LIGHT fibroblasts, Gli luciferase reporter luminescence | inhibition, % at 5 µM | actives 0.74% (n = 340,000) | AID 588413;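 active = inhibition above about 55%, limit read from the data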;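 also: 0% = DMSO-treated cells and 100% = wells with medium but no cells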
NR3A LBD binder = modulators (binders) of human NR3A ligand-binding domain; actives 2.5% (n = 340,000); NR3A LBD differential scanning fluorimetry, Tm shift; 0% = protein alone, 100% = glycine-bound protein; Tm shift relative to glycine control, % at 25 µM;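 active = melting temperature shift of at least 10% of the positive control shift, at one fixed dose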
Beta apoptosis = blocks beta cell apoptosis | INS-1E cytokine-induced death, ATP luminescence, 48 h; percent of positive-control rescue, neutral wells zero | protection from apoptosis, % (no concentration beside the values) | actives 0.8% (n = 300,000);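 active = Every replicate reaches about 75%, or at least half do and their mean reaches it too, limit read from the data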;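 also: 0% = cytokine-treated negative control wells and 100% = positive control rescue; higher means more ATP so stronger rescue from cytokine killing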
Mdm2 MdmX PPI = inhibitors of human Mdm2/MdmX interaction; O15151+Q00987; SaOS-2 split-luciferase Mdm2/MdmX complementation, luminescence; inhibition, % at 8 µM; actives 3% (n = 330,000); AID 485346;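 active = inhibition of at least 50% at 8 µM in the primary screen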
Target sequence (O15151 whole entry, looked up): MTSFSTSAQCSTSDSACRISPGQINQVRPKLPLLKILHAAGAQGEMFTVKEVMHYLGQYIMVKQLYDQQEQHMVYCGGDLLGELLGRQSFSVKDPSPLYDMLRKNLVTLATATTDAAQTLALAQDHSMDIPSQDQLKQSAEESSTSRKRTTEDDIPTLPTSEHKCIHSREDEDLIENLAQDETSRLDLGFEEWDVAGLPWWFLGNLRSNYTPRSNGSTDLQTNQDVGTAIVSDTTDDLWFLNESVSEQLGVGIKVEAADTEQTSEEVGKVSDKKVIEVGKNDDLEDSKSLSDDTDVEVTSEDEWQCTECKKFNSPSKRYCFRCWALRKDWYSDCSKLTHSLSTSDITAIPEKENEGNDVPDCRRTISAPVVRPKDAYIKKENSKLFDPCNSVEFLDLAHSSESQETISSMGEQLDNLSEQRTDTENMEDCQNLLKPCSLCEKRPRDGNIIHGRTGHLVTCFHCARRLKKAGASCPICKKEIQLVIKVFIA
Target sequence (Q00987 whole entry, looked up): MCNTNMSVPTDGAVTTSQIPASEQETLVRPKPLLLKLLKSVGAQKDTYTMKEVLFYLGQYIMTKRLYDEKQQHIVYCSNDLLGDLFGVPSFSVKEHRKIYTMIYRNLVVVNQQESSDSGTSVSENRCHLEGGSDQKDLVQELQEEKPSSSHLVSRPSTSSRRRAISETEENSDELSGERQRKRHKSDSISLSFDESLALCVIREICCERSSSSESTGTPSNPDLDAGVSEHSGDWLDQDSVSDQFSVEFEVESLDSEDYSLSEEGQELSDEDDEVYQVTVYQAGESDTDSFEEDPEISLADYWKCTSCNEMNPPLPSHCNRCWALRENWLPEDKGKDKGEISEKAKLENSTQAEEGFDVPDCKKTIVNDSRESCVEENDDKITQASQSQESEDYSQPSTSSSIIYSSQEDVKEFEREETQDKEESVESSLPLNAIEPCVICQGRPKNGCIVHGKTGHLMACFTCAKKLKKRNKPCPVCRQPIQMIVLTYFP
Gli-Sufu confirm = Gli-SUFU antagonism confirmation, single concentration; shares compounds with Gli-Sufu antag; Sufu-KO-LIGHT cells, Gli luciferase reporter, luminescence; inhibition, % at 5 µM; actives 40% (n = 2,500);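 active = mean inhibition at 5 µM reaching about 45%, limit read from the data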;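 also: plate controls were DMSO-treated cells for no effect and wells lacking cells for full effect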
SufuKO cytotox = counter-screen for Gli-SUFU antagonists: cytotoxicity. Sufu-KO-LIGHT cells cytotoxicity, ATP luminescence. actives 32% (n = 2,500). shares compounds with Gli-Sufu antag. cytotoxicity, % at 5 µM;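 active = mean cytotoxicity at 5 µM above about 25%, limit read from the data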;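 also: cells exposed to compound overnight for roughly 16 to 18 hours; plate controls were DMSO wells with cells for no effect and medium without cells for full effect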
Wnt3a cs = inhibits Wnt3a reporter, counter-screen for Gli-SUFU antagonists. inhibition, % at 6.25 µM. actives 20% (n = 2,500). AID 651995. Wnt-LIGHT cells, Wnt3a-driven luciferase reporter, luminescence. shares compounds with Gli-Sufu antag;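 active = mean inhibition above about 25%, limit read from the data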
* marks the source's active call; other numbers are inactive results. Only some compounds are listed: those with a hit (about 6.6% of all), similar ones and a draw of the others.

How did Cc1c(C(=O)N2CCOCC2)c(S(=O)(=O)Nc2ccc(C(C)C)cc2)c(C)n1C do in these assays?
MPTP block: -2; CSC inhib: 0; Gli-Sufu antag: 25; NR3A LBD binder: -1; Beta apoptosis: 1; Mdm2 MdmX PPI: -4

Results for CCNc1nc(CSc2ccccc2)nc2sc(C)c(C)c12 ?
MPTP block: 1; CSC inhib: 43; Gli-Sufu antag: 69*; NR3A LBD binder: -25; Beta apoptosis: 9; Mdm2 MdmX PPI: -14; Gli-Sufu confirm: 26; SufuKO cytotox: 24; Wnt3a cs: -27

How did CC(C)N(Cc1nccn1C)C(=O)c1cc(COc2ccc(F)cc2Cl)on1 do in these assays?
MPTP block: -2; CSC inhib: 3; Gli-Sufu antag: 5; NR3A LBD binder: 1; Beta apoptosis: -2; Mdm2 MdmX PPI: 0

Results for Cc1c(NS(=O)(=O)c2ccc(NC(=O)CCC(=O)O)cc2)c(=O)n(-c2ccccc2)n1C ?
MPTP block: 0; CSC inhib: -6; Gli-Sufu antag: 63*; NR3A LBD binder: 1; Beta apoptosis: -11; Mdm2 MdmX PPI: 22; Gli-Sufu confirm: 5; SufuKO cytotox: 14; Wnt3a cs: -33

Results for CCCC(c1nnnn1CCOC)N1CCN(Cc2ccccc2)CC1 (stereo not drawn) ?
MPTP block: -1; CSC inhib: -2; Gli-Sufu antag: -8; NR3A LBD binder: 0; Beta apoptosis: 0; Mdm2 MdmX PPI: 12

What do the screens show for `COc1ccc(-c2ccccc2)cc1NC(=O)[C@@H]1O[C@H](CO)[C@H](O)[C@H](O)[C@H]1O`?
MPTP block: 2

How did COCCN(C(=O)COC(=O)C1CCC(C(C)(C)C)CC1)c1c(N)n(Cc2ccccc2)c(=O)[nH]c1=O (stereo not drawn) do in these assays?
MPTP block: -1; CSC inhib: -4; Gli-Sufu antag: 72*; NR3A LBD binder: -2; Beta apoptosis: 106*; Mdm2 MdmX PPI: 26; Gli-Sufu confirm: 81*; SufuKO cytotox: 28*; Wnt3a cs: 8

What do the screens show for `COc1ccc(S(=O)(=O)Nc2ccc(F)cc2F)cc1C(=O)N1CCOCC1`?
MPTP block: 2; CSC inhib: 4; Gli-Sufu antag: 61*; NR3A LBD binder: 0; Beta apoptosis: 6; Mdm2 MdmX PPI: 6; Gli-Sufu confirm: 6; SufuKO cytotox: 14; Wnt3a cs: -10

Results for Cc1ccc(S(=O)(=O)NCCC(=O)N2CCCCCCC2)cc1 ?
MPTP block: 0; CSC inhib: -4; Gli-Sufu antag: 96*; NR3A LBD binder: 0; Beta apoptosis: 3; Mdm2 MdmX PPI: -29; Gli-Sufu confirm: 13; SufuKO cytotox: 1; Wnt3a cs: -11

How did COc1ccc(OCC(=O)NC2CCCN(Cc3ccc(Cl)cc3)C2)cc1 (stereo not drawn) do in these assays?
MPTP block: 1; CSC inhib: -4; Gli-Sufu antag: 52; NR3A LBD binder: 1; Beta apoptosis: -2; Mdm2 MdmX PPI: 22; Gli-Sufu confirm: 33; SufuKO cytotox: 2; Wnt3a cs: -50

What do the screens show for `COc1ccc(N(CC(=O)Nc2nccs2)S(=O)(=O)c2c(C)nn(C)c2C)cc1`?
MPTP block: -1; CSC inhib: 1; Gli-Sufu antag: 58*; NR3A LBD binder: 2; Beta apoptosis: 5; Mdm2 MdmX PPI: -36; Gli-Sufu confirm: 32; SufuKO cytotox: 4; Wnt3a cs: 3

What do the screens show for `COCCN(C(=O)COC(=O)CCc1ccccc1)c1c(N)n(Cc2ccccc2)c(=O)[nH]c1=O`?
MPTP block: 1; Gli-Sufu antag: -5; NR3A LBD binder: 1; Mdm2 MdmX PPI: 15

How did Clc1cccc(CN2C3=NCCCN3c3ccccc32)c1 do in these assays?
MPTP block: 1; CSC inhib: -11; Gli-Sufu antag: 56*; NR3A LBD binder: -1; Beta apoptosis: 0; Mdm2 MdmX PPI: 13; Gli-Sufu confirm: 19; SufuKO cytotox: 24; Wnt3a cs: -38
